The full list was thinned out, with hits kept by preference.
Ec RNAP inh = Escherichia coli RNA polymerase inhibition; E. coli RNA polymerase, fluorescence transcription assay; inhibition, %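 (tested at 10 µM)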; actives 0.2% (n = 62,000); AID 559; in the data active = inhibition above about 20%;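 note: 0% = enzyme without compound and 100% = no enzyme blank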
PLAP activator = activates human placental alkaline phosphatase | P05187 | purified PLAP enzyme, luminescent substrate read-out; active compounds read high | activation fold at 20 µM | actives 1.2% (n = 96,000) | AID 696; in the data active = activation fold above about 2
Target sequence (P05187 whole entry, looked up): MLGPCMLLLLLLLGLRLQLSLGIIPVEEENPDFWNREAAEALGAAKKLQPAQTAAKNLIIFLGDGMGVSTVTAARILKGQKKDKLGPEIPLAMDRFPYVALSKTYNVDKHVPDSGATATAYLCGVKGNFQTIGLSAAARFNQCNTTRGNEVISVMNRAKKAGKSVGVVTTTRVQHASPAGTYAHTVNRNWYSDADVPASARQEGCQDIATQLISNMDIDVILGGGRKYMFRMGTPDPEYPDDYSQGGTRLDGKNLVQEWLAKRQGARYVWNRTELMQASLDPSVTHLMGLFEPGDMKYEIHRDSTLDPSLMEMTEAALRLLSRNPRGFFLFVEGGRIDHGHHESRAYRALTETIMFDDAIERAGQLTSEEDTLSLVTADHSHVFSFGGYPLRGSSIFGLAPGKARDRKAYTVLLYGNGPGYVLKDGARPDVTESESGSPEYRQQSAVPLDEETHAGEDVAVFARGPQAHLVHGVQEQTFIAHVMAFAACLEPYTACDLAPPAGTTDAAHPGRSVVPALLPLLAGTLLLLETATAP
TNAP act DEA = human TNAP activation, intermediate phosphate acceptor. purified TNAP, CDP-star luminescence, 100 mM DEA, 30 min; active compounds read high; scale: 0 levamisole-inhibited, 1 vehicle-only enzyme. activation factor at 20 µM. 64,000 tested, under 10 active. P05186;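 active = activation factor of at least 2 at 20 µM, relative to controls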
Starred values were filed as active, the others as inactive; · = no result shown.

SMILES	Ec RNAP inh	PLAP activator	TNAP act DEA
O=C(Nc1nccs1)c1nc(-c2ccccc2)n(-c2ccccc2)n1	5	0.9	0.9
CNC(=S)N1C2CCC1CC(NC(=O)NC13CC4CC(CC(C4)C1)C3)C2 (configuration not stated)	·	1.2	·
COc1cc(C2NC(C(=O)O)CS2)ccc1OCc1ccccc1C#N (configuration not stated)	1	2.1*	0.9
CCC1(C)Cc2c(sc3c2c(=O)n(C)c2nnc(SCC(=O)c4ccc(Cl)cc4)n32)CO1 (configuration not stated)	-16	·	0.9
COc1ccc(Nc2ncnc3c2cnn3-c2cccc(C)c2)cc1OC	0	·	0.9
Cc1ccc(NCc2nnc(SCCN3CCCCC3)n2CC2CCCO2)cc1Cl (configuration not stated)	9	2*	1
CC(=O)CCc1c[nH]c2c(C(=O)O)cccc12	7	0.8	0.8
COc1ccc(C)cc1NC(=O)CN1CCN(C/C=C/c2ccccc2)CC1	·	2.3*	·
CC1CCN(CC(O)COCCC23CC4CC(CC(C4)C2)C3)CC1 (configuration not stated)	·	1.7	·
Cc1ccc(-n2nnnc2SCC(=O)Nc2cccc(NC(=O)c3ccco3)c2)cc1C	4	0.8	0.9
COC(=O)[C@H](CCSC)NC(=O)Nc1ccc(OC)cc1OC	·	0.8	·
C=CCOc1c2ccc(C(=O)NCCc3ccc(C)cc3)cc2nn1C	·	1.1	·
CCOC(=O)N1CCN(C(=O)Nc2ccc(Cl)cc2)CC1	8	0.8	0.8
O=C(NCc1ccccn1)C1CC(c2ccc(F)cc2)=NO1 (configuration not stated)	·	1	·
Cn1cc(NC(=O)c2cc(NC(=O)c3cc(NC=O)cn3C)cn2C)cc1C(=O)NCCC(=N)N	7	·	0.9
CCN(CC)S(=O)(=O)c1ccc(N(C)Cc2cccnc2)nc1	·	1.9	·
CC(c1ccco1)N(C(=O)c1ccc(Cl)s1)c1ccccn1 (configuration not stated)	9	1.1	1
COC(=O)C1=C(C)Nc2ccc(C)cc2S1	8	0.8	0.9
COc1cccc2c1C(=O)c1c(O)c3c(c(O)c1C2=O)C[C@@](O)(C(=O)CO)C[C@@H]3O[C@H]1C[C@H](N)[C@H](O)[C@H](C)O1	32*	·	0.7
CC1CCN(c2nc3c(c(=O)[nH]c(=O)n3C)n2Cc2ccccc2Cl)CC1	4	·	1
CCOC(=O)N1CCN(C(=O)CN(c2cccc(C(F)(F)F)c2)S(C)(=O)=O)CC1	3	1.5	0.9
CC1CCCN(C(=O)C2CCN(S(=O)(=O)c3cccc4cccnc34)CC2)C1 (configuration not stated)	4	1.5	1
CNC(=S)NNC(=O)Cn1ccc(C)n1	·	1.4	·
COc1ccc(NC(=O)C(=O)N/N=C/c2cc(C)n(-c3cccc(Cl)c3Cl)c2C)c(OC)c1	·	2*	·
COc1ccc(CCNc2nc(C)nc3c2oc2ccccc23)cc1OC	5	2*	1
SMILES	Ec RNAP inh	PLAP activator	TNAP act DEA
Cc1cc(Nc2ccc(N3CCC(C)CC3)cc2)n2ncnc2n1	-11	2*	0.9
CCOc1cc(CNc2ccc3c(c2)CCC3)ccc1OC	·	1.1	·
Cc1cc(=O)c2n(Cc3ccccc3Cl)nc[n+]2[nH]1	57*	·	0.9
CCCCCCC1CCC(C(=O)NC(CCSC)C(=O)NC(C(=O)OC)C(C)C)CC1 (configuration not stated)	·	2.2*	·
O=c1c2cnn(-c3ccccc3Cl)c2ncn1Cc1cccnc1	13	0.8	0.9
CC(=O)c1cccc(NC(=O)c2ccc(Br)o2)c1	11	0.9	0.8
Cc1cc(-n2[nH]c(C)c(C)c2=O)nc(-c2ccccc2O)n1	7	2.5*	1
CCn1c(SCC(=O)NC(=O)Nc2ccc3c(c2)OCCO3)nnc1-c1cccs1	22*	0.8	1
CCOC(=O)NC(Nc1ccc(S(N)(=O)=O)cc1)(C(=O)OCC)C(F)(F)F (configuration not stated)	8	1	0.9
COc1cccc(C(=O)Nc2ccc(-c3nc4ccccc4o3)c(O)c2)c1	5	1.5	0.9
O=C(Nc1ccc(F)c(F)c1)c1ccc(F)c(S(=O)(=O)N2CCOCC2)c1	4	1	1
CC(c1nnc(SCC(=O)N2CC(=O)Nc3ccccc32)n1Cc1ccccc1)N(C)C (configuration not stated)	·	2*	·
O=C(Nc1ccccc1)c1ccc(NC2CCCCC2)c(S(=O)(=O)N2CCOCC2)c1	·	2.1*	·
Cc1ccc(S(=O)(=O)Nc2cc(Cl)c(O)cc2C)cc1	·	1.1	·
CCCCCn1c(CCC(=O)Oc2ccccc2OC)nc2c1c(=O)[nH]c(=O)n2CCCC	·	0.9	·
O=C(Nc1ccc2oc(-c3ccccc3Cl)nc2c1)c1cncc(Br)c1	7	0.9	0.9
Cc1cccc(NC(=O)c2sc3nc4c(c(-c5cccs5)c3c2N)CN(C)CC4)c1	·	1.7	·
COc1ccc(-c2cc(-c3c(O)c(OC)c4occc4c3OC)[nH]n2)cc1OC	·	1.6	1
COc1ccc(NC(=O)c2cc(-c3cc(C)ccc3O)n[nH]2)cc1Cl	5	1.1	1.1
CN1/C(=C/C2CC(=O)N(c3ccc([N+](=O)[O-])cc3)C2=O)C(C)(C)c2ccccc21 (configuration not stated)	·	1.6	·
CCOC(=O)c1ccc(-n2c(=O)[nH]c3ccccc3c2=O)cc1	8	2*	0.9

High-throughput results (PubChem BioAssay)
